Test [1] can be described thus: anti-His antibody binders, primary screen, artefact control for SMM control protein annotation, biochemical, small-molecule microarray, 635 nm fluorescence (AID 1128).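 Further: score merges feature fluorescence with signal-to-noise for each printed compound spot.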 To be noted: anti-His Alexa647 antibody binding, higher = more signal.
Test [2] concerns Human papillomavirus type 1a E7 protein (residues 1-88). Briefly: HPV1a E7 small-molecule binders, primary screen, biochemical, small-molecule microarray, residues 1-88, 635 nm (AID 1129). To be noted: small-molecule microarray binding, fluorescence 635 nm; higher = more signal.
The target of test [3] is Focal adhesion kinase 1 (Homo sapiens) (UniProt Q05397). The test is described as follows: small-molecule microarray binders of FAK, primary screen, biochemical, 635/667 nm fluorescence, BSA, DTT (AID 1130).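 Further: composite of spot emission at 667 nm and signal to noise over triplicate slides.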 To be noted: PTK2 binding, 635 nm fluorescence, higher = more signal.
Test [4] has as its system Fibrinogen (Alexa647-labelled). Briefly: fibrinogen binders on compound microarrays, profiling panel, artefact control for SMM control-protein annotation, biochemical, small-molecule microarray, 635/667 nm fluorescence (AID 1131).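 Further: z-score merges 667 nm fluorescence with per-spot signal-to-noise over triplicate slides.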 The note with it: fibrinogen-A647 binding fluorescence, higher = more signal.
The target of test [5] is Follistatin (Homo sapiens) (UniProt P19883). Briefly: follistatin binders on small-molecule microarrays, primary screen, biochemical, small-molecule microarray, 635/667 nm fluorescence (AID 1132). The note with it: FST binding, 635 nm fluorescence, higher = more signal.
In test [6] the target is Fibroblast growth factor 2 (Homo sapiens) (UniProt P09038). Briefly: FGF2 binders on small-molecule microarrays, primary screen, biochemical, small-molecule microarray, 635/667 nm fluorescence (AID 1133). To be noted: small-molecule microarray binding, FGF2, fluorescence 635/667; higher = more signal.
Test [7] can be described thus: mitochondrial membrane potential change in A549 cells, profiling panel, cell-based, JC-1 fluorescence, basal, 24 h, 100 nL (AID 1138).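 Further: A549 lung adenocarcinoma cells under basal conditions with no added stimulus; test concentration not given here.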 To be noted: higher = more signal.
Another test concerns Lefty1. The test is described as follows: Lefty1 binders on small-molecule microarrays, primary screen, biochemical, small-molecule microarray, 635/667 nm fluorescence (AID 1139). To be noted: small-molecule microarray binding, fluorescence 635/667; higher = more signal.
Test [8] relates to wheat germ agglutinin (Triticum aestivum), Alexa647-labelled. Briefly: wheat germ agglutinin binders on compound microarrays, profiling panel, artefact control for SMM control-protein annotation, biochemical, small-molecule microarray, 635/667 nm fluorescence (AID 1140).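 Further: score merges 667 nm feature emission with signal to noise over triplicate slides.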 To be noted: WGA-A647 binding, 635 nm fluorescence, higher = more signal.
Test [9] concerns the target Luciferin 4-monooxygenase (Photinus pyralis) (UniProt P08659). The test is described as follows: firefly luciferase enzyme inhibitors, primary screen, biochemical, luminescence, purified enzyme, 2006 set (AID 1141).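 Further: cell-free assay with purified firefly luciferase at 100 ng per well in PBS; test concentration not given here.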 To be noted: SteadyGlo luminescence, 30 min, higher = more signal, called active from +8 up or from −8 down.
Test [10] deals with Wnt5a (protein binding on small-molecule microarray). Briefly: Wnt5a binders on small-molecule microarray, primary screen, biophysical, 635/667 nm fluorescence (AID 1142).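 Further: fluorescence read at 667 nm with signal to noise per printed feature.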 To be noted: 635 nm fluorescence, higher = more signal.
The nature of test [11]: cell viability in Huh7 cells, primary screen, cytotoxicity control for HCV replication inhibitor project, CellTiter-Glo luminescence, basal, 48 h (AID 1143).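 Further: Huh7 hepatoma cells carrying a hepatitis C replication reporter with no stimulus; test concentration not given here.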 The note with it: Huh7 HCV replicon, higher = more signal, called active from +8 up or from −8 down.
Test [12] is described as follows: P. aeruginosa biofilm formation inhibitors, primary screen, PAO1 strain, BacTiter-Glo luminescence, LB-PBS (AID 1144). To be noted: 12 h, higher = more signal.
Test [13] in a line: CREB reporter modulators without forskolin, primary screen, cell-based, PC12, CRE-LacZ reporter, unstimulated (AID 1145). The note with it: no forskolin, luminescence, 4.5 h, higher = more signal, called active from +8 up or from −8 down.
The nature of test [14]: CREB reporter modulators under forskolin, primary screen, cell-based, PC12, CRE-LacZ reporter, forskolin-stimulated (AID 1146).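 Further: PC12 cells with 6xCRE LacZ reporter stimulated by forskolin 10 µM; beta-galactosidase reporter signal reflecting CREB driven transcription.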 The note with it: luminescence, 4.5 h, higher = more signal, called active from +8 up or from −8 down.
The target of test [15] is Streptavidin (Streptomyces avidinii) (UniProt P22629). The test is described as follows: streptavidin binders on small-molecule microarray, primary screen, artefact control for SMM compound annotation, biophysical, 635/667 nm fluorescence (AID 1147).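 Further: signal reflects streptavidin binding to arrayed compounds as a control protein.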 The note with it: streptavidin binding, higher = more signal.
Test [16] is described as follows: small-molecule binders of probe aInhba, primary screen, biochemical, small-molecule microarray, 635/667 nm fluorescence (AID 1148).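 Further: score merges 667nm spot fluorescence with signal-to-noise for antibody binding to printed compounds.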 To be noted: higher = more signal.
Test [17] has as its target Torsin-1A (Homo sapiens) (UniProt O14656). The test is described as follows: torsin A binders from cell lysate, primary screen, small-molecule microarray, wild-type, 635/667 nm (AID 1149). To be noted: COS7 hTOR1A-WT lysate, 635 nm fluorescence, higher = more signal.
Test [18] shares this target. The test is described as follows: small-molecule binders of mutant TOR1A in lysate, primary screen, cell lysate, small-molecule microarray, COS7 lysate, 635/667 nm fluorescence (AID 1150).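 Further: score pools 667 nm emission and signal to noise measuring lysate protein binding.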 To be noted: COS7 hTOR1A mutant lysate, 635 nm fluorescence, higher = more signal.
Test [19] relates to Sonic hedgehog protein (Shh). Briefly: small-molecule binders of Shh protein, primary screen, biochemical, small-molecule microarray, 635/667 nm fluorescence (AID 1151).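 Further: Shh protein binding to compounds spotted on small-molecule microarray slides; score combines spot fluorescence intensity with signal-to-noise across triplicate slides.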 The note with it: small-molecule microarray binding, 635 nm fluorescence; higher = more signal.

The structures appear in SMILES notation. Calls of active or inactive are those of the source. Unless noted, how the calls were made is not given here.

Luciferin 4-monooxygenase (Photinus pyralis), sequence (P08659 whole entry, looked up): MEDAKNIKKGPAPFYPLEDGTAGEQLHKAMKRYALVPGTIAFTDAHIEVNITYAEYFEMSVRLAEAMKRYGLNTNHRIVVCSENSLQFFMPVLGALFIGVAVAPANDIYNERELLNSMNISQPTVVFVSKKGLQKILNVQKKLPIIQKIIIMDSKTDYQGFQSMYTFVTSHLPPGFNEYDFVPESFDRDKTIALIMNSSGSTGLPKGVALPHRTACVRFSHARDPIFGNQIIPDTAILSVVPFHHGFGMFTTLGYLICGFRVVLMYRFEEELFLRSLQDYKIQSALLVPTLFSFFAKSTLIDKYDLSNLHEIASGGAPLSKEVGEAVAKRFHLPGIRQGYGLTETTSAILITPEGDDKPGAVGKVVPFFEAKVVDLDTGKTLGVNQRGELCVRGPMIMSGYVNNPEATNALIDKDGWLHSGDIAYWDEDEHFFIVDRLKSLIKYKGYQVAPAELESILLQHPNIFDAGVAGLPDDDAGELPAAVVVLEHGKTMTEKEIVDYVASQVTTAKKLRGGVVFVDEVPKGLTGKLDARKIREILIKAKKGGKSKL
Fibroblast growth factor 2 (Homo sapiens), sequence (P09038 whole entry, looked up): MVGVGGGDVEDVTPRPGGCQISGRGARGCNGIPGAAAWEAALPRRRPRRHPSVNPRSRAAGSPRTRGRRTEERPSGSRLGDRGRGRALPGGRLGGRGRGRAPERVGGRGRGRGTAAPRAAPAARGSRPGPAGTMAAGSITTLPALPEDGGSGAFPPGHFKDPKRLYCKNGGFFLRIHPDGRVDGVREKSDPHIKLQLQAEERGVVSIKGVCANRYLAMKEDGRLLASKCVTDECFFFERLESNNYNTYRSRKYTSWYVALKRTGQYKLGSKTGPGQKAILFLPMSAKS
Torsin-1A (Homo sapiens), sequence (O14656 whole entry, looked up): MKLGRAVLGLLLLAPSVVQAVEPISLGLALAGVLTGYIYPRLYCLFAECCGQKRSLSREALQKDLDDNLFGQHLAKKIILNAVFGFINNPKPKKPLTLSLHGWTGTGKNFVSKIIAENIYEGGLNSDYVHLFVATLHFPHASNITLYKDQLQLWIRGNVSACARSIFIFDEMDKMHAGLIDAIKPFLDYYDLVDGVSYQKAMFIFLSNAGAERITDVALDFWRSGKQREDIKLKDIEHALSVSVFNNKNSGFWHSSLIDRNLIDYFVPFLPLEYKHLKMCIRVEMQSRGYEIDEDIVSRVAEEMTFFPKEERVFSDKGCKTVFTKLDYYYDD
Streptavidin (Streptomyces avidinii), sequence (P22629 whole entry, looked up): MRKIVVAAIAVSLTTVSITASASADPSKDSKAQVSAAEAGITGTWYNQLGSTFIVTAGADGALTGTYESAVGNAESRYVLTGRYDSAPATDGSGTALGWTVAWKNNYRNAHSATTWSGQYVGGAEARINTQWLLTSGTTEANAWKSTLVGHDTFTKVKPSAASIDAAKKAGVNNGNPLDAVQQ
Focal adhesion kinase 1 (Homo sapiens), sequence (Q05397 whole entry, looked up): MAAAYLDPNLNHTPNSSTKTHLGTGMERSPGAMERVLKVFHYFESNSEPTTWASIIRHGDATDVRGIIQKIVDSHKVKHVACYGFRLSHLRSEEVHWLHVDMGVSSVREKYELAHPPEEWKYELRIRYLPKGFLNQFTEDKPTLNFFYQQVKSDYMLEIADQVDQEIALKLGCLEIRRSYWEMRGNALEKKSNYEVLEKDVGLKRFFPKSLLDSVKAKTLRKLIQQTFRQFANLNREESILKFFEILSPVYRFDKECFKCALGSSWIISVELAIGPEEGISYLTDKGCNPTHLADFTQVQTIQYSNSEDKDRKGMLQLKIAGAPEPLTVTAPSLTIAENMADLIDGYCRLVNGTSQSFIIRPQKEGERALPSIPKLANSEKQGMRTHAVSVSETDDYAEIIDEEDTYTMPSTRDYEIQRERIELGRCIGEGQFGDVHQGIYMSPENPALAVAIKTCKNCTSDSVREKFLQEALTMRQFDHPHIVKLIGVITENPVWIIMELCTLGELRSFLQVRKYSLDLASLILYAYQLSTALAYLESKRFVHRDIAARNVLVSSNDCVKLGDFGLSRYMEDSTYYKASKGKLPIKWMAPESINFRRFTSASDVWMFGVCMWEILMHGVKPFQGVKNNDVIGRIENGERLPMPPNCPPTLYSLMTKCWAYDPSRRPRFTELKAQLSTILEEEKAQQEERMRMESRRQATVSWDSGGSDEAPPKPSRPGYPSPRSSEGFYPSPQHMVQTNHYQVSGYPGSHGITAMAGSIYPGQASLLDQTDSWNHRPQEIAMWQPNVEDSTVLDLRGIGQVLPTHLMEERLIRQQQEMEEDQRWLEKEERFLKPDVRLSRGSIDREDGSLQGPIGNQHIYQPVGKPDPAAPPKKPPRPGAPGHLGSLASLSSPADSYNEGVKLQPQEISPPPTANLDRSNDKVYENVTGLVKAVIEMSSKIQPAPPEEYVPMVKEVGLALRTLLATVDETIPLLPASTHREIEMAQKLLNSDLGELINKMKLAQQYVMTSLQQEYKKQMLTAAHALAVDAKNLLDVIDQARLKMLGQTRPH
Follistatin (Homo sapiens), sequence (P19883 whole entry, looked up): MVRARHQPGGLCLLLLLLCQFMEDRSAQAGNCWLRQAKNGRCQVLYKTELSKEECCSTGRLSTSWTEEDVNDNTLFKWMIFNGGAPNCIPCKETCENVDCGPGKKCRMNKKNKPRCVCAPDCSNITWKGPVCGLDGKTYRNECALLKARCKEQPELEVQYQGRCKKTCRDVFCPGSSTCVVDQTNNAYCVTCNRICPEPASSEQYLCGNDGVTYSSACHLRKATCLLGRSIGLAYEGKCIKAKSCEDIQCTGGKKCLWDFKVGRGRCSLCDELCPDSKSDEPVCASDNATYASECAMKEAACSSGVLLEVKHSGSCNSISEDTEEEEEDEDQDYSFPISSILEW

On to `O=C(O)C1N=C(c2ccc(OCCCO)cc2)N(c2ccccc2)O1` (stereo not given), for which the composite z-score in test [1] stood at 1.73; in [2] it was 1.1; in test [3], 0.817; in [4], 0.953; in test [5], 1.3; in test [6], 1.18. For the same molecule, the composite z-score with Lefty1 was 0.369; in test [8] it was 0.207; in test [10], 0.222; in [15], 0.926; in test [16], -0.166; with Torsin-1A (Homo sapiens) [17], 0.666. For the same molecule, the results for the composite z-score (in the test with Torsin-1A (Homo sapiens) [18]; in test [19]) were 1.72 and 0.287, respectively. In addition, the z-score in test [7] is 0.0657; in [9] it was -7.84 (inactive); in test [11], -0.205 (inactive); in [12] it was 1.3 (inactive); in test [13], 0.101 (inactive); in test [14], 1.16 (inactive).
Take `CCOC(=O)C1=CC[C@@H](c2ccccc2)N(S(=O)(=O)c2ccc(C)cc2)[C@H]1c1ccc(CC)cc1`: the composite z-score in [1] stood at 1.09; in [2], 1.18; in [3], 0.761; in [4], 0.966; in [5], 0.352; in test [6], 0.286. In addition, the composite z-score in the test on Lefty1 is 0.245; in [8], 0.758; in [10], 0.074; in test [15], 1.13; in test [16], 0.0018; with Torsin-1A (Homo sapiens) [17], 0.567. In addition, the composite z-score is 0.359 in the test with Torsin-1A (Homo sapiens) [18] and -0.737 in [19]. Also, the z-score in [7] is 2.58; in test [9], 1.46 (inactive); in test [11] it was -3.08 (inactive); in [12], 1.17 (inactive); in test [13] it was 0.136 (inactive); in test [14] it was 0.0268 (inactive).
Turning to `COC(=O)c1c2oc(c1C(=O)OC)C(=O)N[C@@H](C(C)C)Cn1cc(nn1)C1(CCCCC1)NC(=O)N[C@H](CO)CC2`, the composite z-score was 0.591 in test [1]; -0.159 in [2]; -0.0947 in test [3]; 0.209 in [4]; 0.515 in test [5]; 1.58 in test [6]. In addition, the composite z-score in the test on Lefty1 was 0.102; in [8] it was 0.0969; in test [10], 0.432; in test [15], 0.177; in test [16] it was -0.0477; with Torsin-1A (Homo sapiens) [17], 0.935. The values for the composite z-score (with Torsin-1A (Homo sapiens) [18]; in test [19]) were 0.48 and 0.246, respectively. Further, the z-score is 2.2 in test [7]; -1.3 (inactive) in test [9]; 0.24 (inactive) in [11]; -0.377 (inactive) in [12]; 2.08 (inactive) in test [13]; -0.178 (inactive) in test [14].
Consider `COC(=O)[C@@]1(Cc2ccccc2)[C@H]2c3cc(C(=O)N4CCCC4)n(Cc4c(CO)[nH]cc(C)c4=O)c3C[C@H]2CN1C(=O)c1ccccc1`, for which the composite z-score is 1.18 in test [1]; 0.93 in [2]; 0.777 in [3]; 0.827 in test [4]; 0.518 in [5]; -0.258 in test [6]. For the same molecule, the composite z-score with Lefty1 is -0.816; in test [8] it was 1.05; in [10], 0.652; in test [15] it was 1.01; in [16] it was -0.101; with Torsin-1A (Homo sapiens) [17], 0.4. The composite z-score with Torsin-1A (Homo sapiens) [18] was 0.491; in test [19], -0.547. For the same molecule, the z-score in test [7] is -0.0421; in test [9] it was 2.49 (inactive); in test [11], 0.0519 (inactive); in test [12], -0.0914 (inactive); in [13], 0.0109 (inactive); in test [14], 0.473 (inactive).
Take `CC(C)N1CC=CC23O[C@@H]4C=CCOC(=O)[C@@H]4[C@H]2C(=O)N(CCCCCO)[C@@H]3C1=O` (stereo not given in full): the composite z-score in test [1] was 2.11; in [2], -0.01; in test [3], 0.345; in test [4], -1.86; in test [5] it was -0.382; in [6], -0.377. Also, the composite z-score with Lefty1 was 0.204; in test [8] it was 0.0322; in test [10], -0.094; in test [15], -0.48; in [16] it was -0.152; in the test with Torsin-1A (Homo sapiens) [17], -0.167. In addition, the composite z-score was found to be 1.09 in the test with Torsin-1A (Homo sapiens) [18] and 0.0095 in test [19]. The z-score in [7] is -0.178; in test [9], -3.48 (inactive); in [11], -1.27 (inactive); in test [12], -1.56 (inactive); in test [13], -1.72 (inactive); in test [14] it was -0.679 (inactive).
